Screening results from PubChem BioAssay.
A selection: hits, their analogues and other compounds. The true share with any hit is near 3.6%.
Sm TGR inh – qHTS Assay for the Inhibitors of Schistosoma Mansoni Peroxiredoxins. Potency, µM (highest dose often 114 µM), for the others: at the top dose activity change, negative = inhibition, actives largely listed as inhibitors. purified TGR, DTNB reduction, TNB absorbance 405 nm. Schistosoma mansoni thioredoxin glutathione reductase (TGR), Q962Y6. AID 485364, 2010. actives 3% (n = 360,000); note: nearly all actives have a fitted effect of over 60% in size
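Kinetic colorimetric format: TGR-catalysed, NADPH-driven DTNB reduction monitored via TNB absorbance. Enzyme dispensed at 20 nM; compound exposure 15 min at room temperature before reaction start.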
Giardia FBPA inh – qHTS Assay for Inhibitors of Fructose-1,6-bisphosphate Aldolase from Giardia Lamblia | A8B2U2 | purified Giardia FBPA | Potency, µM (doses to about 59.6 µM), without a hit: at the top dose activity, negative = inhibition, most hits filed as inhibitors | actives 0.71% (n = 290,000); note: nearly all actives have a fitted effect of over 55% in size
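40 nM FBPA preincubated 10 min at RT with compound (up to 57.5 uM final), then substrate plus GAPDH/TPI/NAD/arsenate coupling and diaphorase/resazurin added. Fluorescence read after 20 min at RT, 525/598 nm.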
AmpC detergent – qHTS Inhibitors of AmpC Beta-Lactamase (assay with detergent). P00811. Potency, µM (doses to about 114 µM), for the others: top-dose activity change, negative = inhibition, actives largely listed as inhibitors. AID 485294, 2010. actives 0.041% (n = 370,000). AmpC hydrolysis of nitrocefin, absorbance 480 nm, 0.01% Triton;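 note: 0% = no-compound wells and -100% = no-enzyme wells; nearly all actives have a fitted effect of over 25% in size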
Target sequence (P00811 whole entry, looked up): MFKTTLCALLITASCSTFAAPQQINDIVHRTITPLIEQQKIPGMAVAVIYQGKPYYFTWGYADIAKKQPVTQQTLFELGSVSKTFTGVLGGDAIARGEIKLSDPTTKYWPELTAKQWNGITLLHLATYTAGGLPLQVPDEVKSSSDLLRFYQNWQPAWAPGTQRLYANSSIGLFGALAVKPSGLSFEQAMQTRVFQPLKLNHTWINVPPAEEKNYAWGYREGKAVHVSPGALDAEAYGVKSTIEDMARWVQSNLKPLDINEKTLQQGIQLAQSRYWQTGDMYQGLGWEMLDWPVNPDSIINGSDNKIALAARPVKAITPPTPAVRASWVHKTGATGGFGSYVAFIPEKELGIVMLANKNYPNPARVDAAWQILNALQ
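20 mM phosphate pH 7.0 + 0.01% (detergent screen) or 0.0001% Triton X-100; 5.3 nM AmpC reagent; cpd preinc 15 min RT; nitrocefin (800 uM stock) to start; A480 q20 s × 4 min; Activity was normalised to no-enzyme and no-compound control wells.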
AmpC no deterg – qHTS Inhibitors of AmpC Beta-Lactamase (assay without detergent); P00811; AmpC nitrocefin hydrolysis, absorbance 480 nm, 0.0001% Triton; Potency, µM (series often up to 57.1 µM), for inactives: top-dose activity change, negative = inhibition, actives largely listed as inhibitors; actives 0.52% (n = 330,000); AID 485341, 2010;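 note: plate controls were no compound for no effect and no enzyme for full effect; nearly all actives have a fitted effect of over 20% in size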
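20 mM phosphate pH 7.0 + 0.01% (detergent screen) or 0.0001% Triton X-100; 5.3 nM AmpC reagent; cpd preinc 15 min RT; nitrocefin (800 uM stock) to start; A480 q20 s × 4 min; Activity was normalised to no-enzyme and no-compound control wells.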
* = called active by the depositor; ? = inconclusive; . = no result given. Calls come from the whole dose curve; as a rule, active = well fitted curve in the direction sought with a large enough effect; inconclusive = small, poorly fitted or top-dose-only effect, or another doubt; inactive = no such curve, though single readings can be large; an effect the other way counts as inactive or inconclusive. Unless noted, % is set by controls: 0 for no effect and ±100 for the full control effect; potency is the fitted concentration of half-maximal effect.

SMILES | Sm TGR inh | Giardia FBPA inh | AmpC detergent | AmpC no deterg
C=CCN1C(=O)/C(=N/n2cnnc2)c2ccccc21 | -3% | -2% | 9% | -1%
COc1ccc(CN=Cc2c(O)[nH]c3ccccc23)cc1 | 4% | -6% | ? | -42%
O=C(c1cccc2cccc(O)c12)N1CCCCC1 | 40µM* | ? | ? | -13%
Fc1ccc([C@@H]2Nc3ccccc3[C@@H]3C=CC[C@@H]32)cc1 | 5.6µM* | . | 10% | .
COC/C=C/C1=CC2=CC(=O)C(C)(OC(=O)c3cnc4ccccc4n3)C(=O)C2=CN1c1ccccc1 (configuration not stated) | 22µM* | ? | -11% | 56%
CCC(C)[C@H](NC(=O)[C@@H]1CSC2c3ccccc3C(=O)N21)C(=O)NCc1ccco1 (some centres not stated) | 45µM* | -13% | -5% | -6%
CCCN1CCc2c(sc(NC(=O)c3ccc(S(=O)(=O)N4CCCC4)cc3)c2C(N)=O)C1 | -18% | -4% | -6% | 13%
CN(C(=O)c1ccccc1Br)C1CCS(=O)(=O)C1 (configuration not stated) | 4% | . | -7% | -12%
CCN(c1ccccc1)S(=O)(=O)c1ccc(Cl)c(NC(=O)CSc2nnc(C)s2)c1 | . | 1% | -2% | -21%
COc1cc(/C=N/N=C(\N)c2nonc2N)cc(OC)c1O | 28µM* | -17% | -5% | -35%
CCCCCCC(=O)N/N=C/c1c(O)n(C2CC2)c(=S)[nH]c1=O | 9% | -28% | -2% | -27%
CCOC(=O)C1=C(O)c2ccccc2C(=O)/C1=C\c1ccc(CC)cc1 | 4.5µM* | 7.9µM* | 3% | -20%
O=C1c2ccccc2C(=O)N1CCCc1cn(C[C@H]2CC[C@H](Cn3cc(CCCN4C(=O)c5ccccc5C4=O)nn3)O2)nn1 | . | . | . | 152%
CC(Cl)C(=O)NNc1cccc(Cl)n1 (configuration not stated) | 13µM* | -15% | 1% | -6%
CCOc1cc(CNc2ccc(N3CCCC3)cc2)cc(Cl)c1OC | 25µM* | ? | -7% | -26%
COc1ccc(N(CC(=O)N2CCCCC2)S(=O)(=O)c2ccccc2)c(OC)c1 | -7% | 13% | 3% | 8.9µM*
COc1ccc(C(=O)NC(=S)NCc2ccccc2)cc1 | 5µM* | -3% | -10% | -29%
COc1ccc(CNC(=O)C(=O)NCC(c2cccs2)S(=O)(=O)c2cccs2)cc1 (configuration not stated) | 28µM* | . | -2% | .
O=C(c1cc2ccccc2oc1=O)N(Cc1ccco1)C1CCS(=O)(=O)C1 (configuration not stated) | 16µM* | -6% | -25% | -16%
CC1=NC(Nc2nc(C)c3ccccc3n2)=NC(C)(C)C1 | 25µM* | 5% | ? | -48%
CCOCCCNC(=O)C(c1ccc(OC)cc1)N(Cc1ccc2c(c1)OCO2)C(=O)c1ccccc1O (configuration not stated) | -3% | 1% | 2% | 72%
CC1=NN(c2ccccc2)C(=O)/C1=C\c1ccc(Oc2ccc([N+](=O)[O-])cc2[N+](=O)[O-])cc1 | 13µM* | -24% | ? | ?
Cc1ccc(NC(=O)CN2C(=O)N/C(=C/c3cccn3-c3ccc(C(=O)O)cc3)C2=O)cc1 | ? | -7% | ? | -20%
COc1cc2ccccc2cc1C(=O)N1CCc2ccccc21 | 4% | . | 2% | -16%
CCCCCn1c(=O)c2ccccc2n2c(CCl)nnc12 | 14µM* | -2% | 1% | -2%
SMILES | Sm TGR inh | Giardia FBPA inh | AmpC detergent | AmpC no deterg
COC(=O)c1ccc(CSC(=N)N)o1 | -1% | -4% | 4% | -18%
O=C1ON=C(c2ccccc2)/C1=C/c1ccc(-c2ccccc2[N+](=O)[O-])o1 | 11µM* | -25% | ? | -51%
Cc1sc2ncn(CC(=O)N3CCN(c4ccc(F)cc4)CC3)c(=O)c2c1S(=O)(=O)N1CCCCC1 | 2% | . | 3% | .
O=C(CCN1CCc2ccccc2CC1)c1ccc2c(c1)OCCO2 | 0.35µM* | 2% | -15% | -23%
CCc1cccc(C)c1Nc1nc2ccccc2n2cnnc12 | 8% | 10% | -14% | -4%
COc1cc(N=c2c([N+](=O)[O-])nn(-c3ccc4c(c3)OCCO4)n2O)cc(OC)c1 | ? | ? | -13% | -28%
CC(C)CCNC(=O)c1ccc(C2SCC(=O)N2Cc2ccco2)cc1 (configuration not stated) | 25µM* | -5% | -2% | -27%
